Measured values: PubChem BioAssay (Tox21)
Results filed as inconclusive are left out. Where a call stands in place of a potency, no number is given. Calls of active or inactive are those of the source. Unless noted, calls come from the whole dose curve.

Experiments:
[1] = Nuclear factor erythroid 2-related factor 2/antioxidant responsive element (Nrf2/ARE) small molecule agonists: qHTS cell viability counter screen in human keratinocytes (AID 1919968; active = well fitted curve in the direction sought with a large enough effect in the repeat runs; an effect the other way counts as inactive or inconclusive; note: nearly all actives have a fitted effect of over 55% in size; note: potency is the fitted concentration of half-maximal effect)
In short: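 Measured as CellTiter-Fluor fluorescence, this readout tracks cytotoxicity in the same wells as the ARE-luciferase screen. HaCaT reporter cells (1,500/well) received compounds after a 5 h pre-incubation and were exposed for 23 h.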

[2] = Nuclear factor erythroid 2-related factor 2/antioxidant responsive element (Nrf2/ARE) small molecule agonists: luciferase reporter gene qHTS assay in human keratinocytes (AID 1919969); note: nearly all actives have a fitted effect of over 35% in size; note: potency is the fitted concentration of half-maximal effect
[3] = target: Gonadotropin-releasing hormone receptor (Homo sapiens) (UniProt P30968); assay: Human gonadotropin-releasing hormone receptor (GnRHR) small molecule agonists, calcium flux assay in GnRHR-HEK293 cells (AID 1920063); note: nearly all actives have a fitted effect of over 35% in size; note: potency is the fitted concentration of half-maximal effect
In short: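 Fluorescence kinetics (480 nm excitation, 540 nm emission; 3 min, 1 s steps) report calcium mobilisation in human GnRHR-HEK293 cells in agonist mode. Dye incubation: 1 h, 37 C.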

[4] = target: KiSS-1 receptor (Homo sapiens) (UniProt Q969F8); assay: Human kisspeptin (KISS1R) small molecule agonists, calcium flux assay in KISS1R-HEK293 cells (AID 1920064; active = well fitted curve in the direction sought with a large enough effect in the repeat runs; an effect the other way counts as inactive or inconclusive)
In short: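 Measures KISS1R agonism through calcium-sensitive dye fluorescence in stably transfected HEK293 cells, read for 3 min after pin-tool compound delivery; 15-point titrations in triplicate.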

[5] = G protein-coupled receptor (GPCR) small molecule agonists, calcium flux assay: HEK293 wild type cell line counter screen (AID 1920065)
In short: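 Readout: fluorescence at 480 nm excitation/540 nm emission, sampled at 1 s intervals for 3 min. Cells had been cultured 18 h, then dye-loaded 1 h at 37 C before compound or ATP addition.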

[6] = p53 small molecule agonists, cell-based qHTS assay with rat liver microsomes (AID 1963578)
In short: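 Compound in DMSO added to p53RE-bla cells 5 h post-plating; rat microsomes/NADPH 0.5 mg/mL final; 16 h, 37 C; LiveBLAzer 2 h RT.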

[7] = p53 small molecule agonists, cell-based qHTS assay with human liver microsomes: qHTS cell viability counter screen (AID 1963579); note: nearly all actives have a fitted effect of over 45% in size; note: potency is the fitted concentration of half-maximal effect
In short: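 HLM-supplemented (0.5 mg/mL final) and NADPH-supplemented (0.5 mg/mL final) p53RE-bla cultures, 4,000 cells per well, were dosed with compounds in DMSO for 16 h at 37 C; luminescent ATP detection (CellTiter-Glo, 30 min, room temperature) quantified surviving cells.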

[8] = p53 small molecule agonists, cell-based qHTS assay with rat liver microsomes: qHTS cell viability counter screen (AID 1963580); note: nearly all actives have a fitted effect of over 45% in size; note: potency is the fitted concentration of half-maximal effect
In short: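 Viability is assessed in parallel with the p53 reporter read: HCT-116 p53RE-bla cells receive compounds plus rat microsomes and NADPH (0.5 mg/mL final apiece), incubate 16 h at 37 C, and then CellTiter-Glo luminescence is recorded.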

[9] = p53 small molecule agonists, cell-based qHTS assay (AID 1963582; active = well fitted activation curve with a large enough effect in the signal ratio in the repeat runs, not every such curve was filed as active; the % refers to the signal ratio)
In short: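 Compounds are pin-transferred in DMSO onto p53RE-bla cells and incubated 16 h at 37 C. The B/G FRET beta-lactamase substrate is then applied for 2 h at RT and fluorescence recorded.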

[10] = target: 5-hydroxytryptamine receptor 2A (Homo sapiens) (UniProt P28223); assay: 5-hydroxytryptamine receptor 2A (HTR2A) small molecule antagonists, cell-based qHTS assay (AID 1963586); note: nearly all actives have a fitted effect of over 45% in size
In short: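 Antagonist-mode intracellular calcium assay: DOI (4 nM) added after 5 min compound pre-incubation at room temperature to dye-loaded HTR2A-CHO cells. Fluorescence followed for 3 min, sampled every second.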

[11] = target: 5-hydroxytryptamine receptor 2A (Homo sapiens) (UniProt P28223); assay: 5-hydroxytryptamine receptor 2A (HTR2A) small molecule agonists, cell-based qHTS assay (AID 1963587); note: nearly all actives have a fitted effect of over 30% in size
In short: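 CHO cells stably expressing human HTR2A, plated 18 h, loaded with calcium dye 1 h at 37 C. Agonist mode: compounds added and intracellular calcium fluorescence recorded kinetically for 2 min at 1 sec intervals.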

[12] = target: Muscarinic acetylcholine receptor M1 (Homo sapiens) (UniProt P11229); assay: Cholinergic receptor muscarinic 1 (CHRM1) small molecule antagonists, cell-based qHTS assay (AID 1963588); note: nearly all actives have a fitted effect of over 40% in size; note: potency is the fitted concentration of half-maximal effect
In short: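 CHRM1-CHO calcium-flux assay, antagonist mode. Cells were seeded 18 h, dye-loaded 1 h at 37 C and given compound for 5 min at RT, then acetylcholine was added at 50nM. FDSS fluorescence was read 3 min; 15 concentrations, three runs.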

[13] = target: Muscarinic acetylcholine receptor M1 (Homo sapiens) (UniProt P11229); assay: Cholinergic receptor muscarinic 1 (CHRM1) small molecule agonists, cell-based qHTS assay (AID 1963589); note: nearly all actives have a fitted effect of over 35% in size
In short: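 Each compound was tested at 15 concentrations across three independent runs on dye-loaded CHO cells stably expressing human CHRM1, reading intracellular calcium fluorescence kinetically at 1 sec intervals.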

[14] = cAMP Responsive Elements (CRE) small molecule agonists, cell-based qHTS assay (AID 1963590)
In short: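 Cell line: CRE-bla HEK 293T; medium DMEM/10% dialyzed FBS/0.1 mM NEAA/1 mM pyruvate/25 mM HEPES; 3 h compound exposure; beta-lactamase FRET readout after 2 h substrate loading at RT.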

[15] = target: D(2) dopamine receptor (Homo sapiens) (UniProt P14416); assay: Dopamine D2 receptor (DRD2) small molecule agonists, cell-based qHTS assay (AID 1963594); note: nearly all actives have a fitted effect of over 35% in size
In short: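 HEK293 cells stably expressing human DRD2, pre-treated with PDE inhibitor Ro20-1724 (0.1 mM final) and compound 10 min at room temperature, then stimulated with NKH477 (200nM […]) for 30 min. cAMP read by HTRF (665/620 nm).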

[16] = p53 small molecule agonists, cell-based qHTS assay: qHTS cell viability counter screen (AID 1963581); note: nearly all actives have a fitted effect of over 45% in size
In short: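 In the same plates used for the p53 bla reporter, HCT-116 cells given compounds for 16 h at 37 C received CellTiter-Glo; luminescence was recorded 30 min later at room temperature.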

[17] = target: Beta-2 adrenergic receptor (Homo sapiens) (UniProt P07550); assay: Adrenergic beta2 receptor (ADRB2) small molecule antagonists, cell-based qHTS assay (AID 1963592); note: series mostly up to about 92 µM; nearly all actives have a fitted effect of over 50% in size
In short: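 Cells (CHO, stable ADRB2 overexpression) incubated 18-20hr at 37C; compounds added from DMSO; agonist mix (1nM isoproterenol, 100uM IBMX, 25uM Ro-20-1724) added; 0.5hr RT; d2-cAMP and anti-cAMP-cryptate added; 1hr RT; 665/615 nm read.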

[18] = target: D(2) dopamine receptor (Homo sapiens) (UniProt P14416); assay: Dopamine D2 receptor (DRD2) small molecule antagonists, cell-based qHTS assay (AID 1963595; active = well fitted inhibition curve with a large enough effect in the signal ratio in the repeat runs, with a control signal flat; the % refers to the signal ratio; note: potency is the fitted concentration of half-maximal effect)
In short: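 HEK293 cells stably expressing DRD2 were preincubated with 0.1 mM Ro20-1724, then with compound for 10 min at room temperature. Cells were stimulated with 200 nM NKH477 plus 12 nM quinpirole for 30 min, and cAMP was read by HTRF.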

[19] = target: Beta-2 adrenergic receptor (Homo sapiens) (UniProt P07550); assay: Adrenergic beta2 receptor (ADRB2) small molecule agonists, cell-based qHTS assay (AID 1963593);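 note: CHO cells stably overexpressing human ADRB2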
In short: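 CHO cells stably over-expressing ADRB2 were plated overnight at 37C, then dosed with compounds plus a stimulation mix containing 100uM IBMX and 25uM Ro-20-1724 for 0.5hr at room temperature. cAMP was measured by HTRF competition, 1hr.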

[20] = cAMP Responsive Elements (CRE) small molecule antagonists, cell-based qHTS assay (AID 1963591; active = well fitted inhibition curve with a large enough effect in the signal ratio in the repeat runs, not every such curve was filed as active; the % refers to the signal ratio)
In short: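 Inhibition of NKH477-driven (0.25 uM final) CRE-beta-lactamase signal in HEK293T cells, 3 h compound exposure at 37 °C, detected by FRET substrate fluorescence.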

Sequence of 5-hydroxytryptamine receptor 2A (Homo sapiens) (P28223 whole entry, looked up): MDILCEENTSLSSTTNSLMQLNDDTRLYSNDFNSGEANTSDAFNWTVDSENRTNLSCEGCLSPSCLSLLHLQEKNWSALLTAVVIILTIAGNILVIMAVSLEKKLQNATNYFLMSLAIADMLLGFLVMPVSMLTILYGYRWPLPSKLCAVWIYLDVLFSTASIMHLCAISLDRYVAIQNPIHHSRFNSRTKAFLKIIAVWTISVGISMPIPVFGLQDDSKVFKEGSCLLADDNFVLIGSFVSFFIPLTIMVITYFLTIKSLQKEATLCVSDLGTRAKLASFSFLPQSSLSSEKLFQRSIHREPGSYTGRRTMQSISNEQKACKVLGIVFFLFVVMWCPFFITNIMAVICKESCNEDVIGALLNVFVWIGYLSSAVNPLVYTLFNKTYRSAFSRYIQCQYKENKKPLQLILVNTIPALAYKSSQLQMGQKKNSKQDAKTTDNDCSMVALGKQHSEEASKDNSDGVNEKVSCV
Sequence of Beta-2 adrenergic receptor (Homo sapiens) (P07550 whole entry, looked up): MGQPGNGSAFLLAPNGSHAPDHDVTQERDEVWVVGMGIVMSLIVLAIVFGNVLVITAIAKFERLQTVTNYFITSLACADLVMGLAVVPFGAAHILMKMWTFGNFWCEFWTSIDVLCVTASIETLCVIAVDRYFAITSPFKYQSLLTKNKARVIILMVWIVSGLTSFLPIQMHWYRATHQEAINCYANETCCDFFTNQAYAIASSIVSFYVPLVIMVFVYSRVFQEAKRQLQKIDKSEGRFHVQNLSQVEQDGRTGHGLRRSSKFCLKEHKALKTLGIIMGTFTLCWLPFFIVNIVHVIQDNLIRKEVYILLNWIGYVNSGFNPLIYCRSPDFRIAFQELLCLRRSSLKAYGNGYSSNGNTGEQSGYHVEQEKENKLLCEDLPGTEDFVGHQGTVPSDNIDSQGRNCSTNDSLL
Sequence of Gonadotropin-releasing hormone receptor (Homo sapiens) (P30968 whole entry, looked up): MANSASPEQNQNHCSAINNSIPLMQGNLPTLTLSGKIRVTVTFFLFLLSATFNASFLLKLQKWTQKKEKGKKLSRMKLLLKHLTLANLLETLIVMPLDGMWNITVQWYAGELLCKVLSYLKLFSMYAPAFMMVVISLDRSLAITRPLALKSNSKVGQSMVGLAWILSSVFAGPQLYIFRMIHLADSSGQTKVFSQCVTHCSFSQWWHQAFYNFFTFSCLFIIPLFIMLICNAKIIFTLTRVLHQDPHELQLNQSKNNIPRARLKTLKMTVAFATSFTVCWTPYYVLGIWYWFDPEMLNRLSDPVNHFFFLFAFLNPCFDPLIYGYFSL
Sequence of D(2) dopamine receptor (Homo sapiens) (P14416 whole entry, looked up): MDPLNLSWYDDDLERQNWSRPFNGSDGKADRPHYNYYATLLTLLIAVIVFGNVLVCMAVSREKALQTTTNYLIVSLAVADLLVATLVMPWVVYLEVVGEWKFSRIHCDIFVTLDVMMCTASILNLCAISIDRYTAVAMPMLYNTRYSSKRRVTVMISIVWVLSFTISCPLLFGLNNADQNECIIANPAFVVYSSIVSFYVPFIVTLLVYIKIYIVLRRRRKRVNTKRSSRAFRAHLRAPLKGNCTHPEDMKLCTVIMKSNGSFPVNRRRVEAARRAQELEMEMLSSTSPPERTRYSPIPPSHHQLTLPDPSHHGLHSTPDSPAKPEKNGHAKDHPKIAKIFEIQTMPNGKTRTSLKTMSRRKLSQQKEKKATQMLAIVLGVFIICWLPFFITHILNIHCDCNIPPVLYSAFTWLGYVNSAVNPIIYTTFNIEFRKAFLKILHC
Sequence of Muscarinic acetylcholine receptor M1 (Homo sapiens) (P11229 whole entry, looked up): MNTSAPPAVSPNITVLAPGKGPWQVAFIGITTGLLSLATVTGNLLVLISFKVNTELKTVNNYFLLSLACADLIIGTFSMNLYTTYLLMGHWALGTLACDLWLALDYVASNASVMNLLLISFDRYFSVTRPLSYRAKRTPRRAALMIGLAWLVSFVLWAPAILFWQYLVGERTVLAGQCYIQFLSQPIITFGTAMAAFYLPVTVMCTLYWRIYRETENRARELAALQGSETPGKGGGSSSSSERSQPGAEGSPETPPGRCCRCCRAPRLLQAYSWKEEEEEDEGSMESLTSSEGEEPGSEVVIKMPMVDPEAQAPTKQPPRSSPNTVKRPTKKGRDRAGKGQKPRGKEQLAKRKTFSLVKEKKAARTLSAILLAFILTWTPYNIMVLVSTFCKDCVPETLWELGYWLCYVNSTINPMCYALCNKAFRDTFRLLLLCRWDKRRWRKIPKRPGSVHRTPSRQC
Sequence of KiSS-1 receptor (Homo sapiens) (Q969F8 whole entry, looked up): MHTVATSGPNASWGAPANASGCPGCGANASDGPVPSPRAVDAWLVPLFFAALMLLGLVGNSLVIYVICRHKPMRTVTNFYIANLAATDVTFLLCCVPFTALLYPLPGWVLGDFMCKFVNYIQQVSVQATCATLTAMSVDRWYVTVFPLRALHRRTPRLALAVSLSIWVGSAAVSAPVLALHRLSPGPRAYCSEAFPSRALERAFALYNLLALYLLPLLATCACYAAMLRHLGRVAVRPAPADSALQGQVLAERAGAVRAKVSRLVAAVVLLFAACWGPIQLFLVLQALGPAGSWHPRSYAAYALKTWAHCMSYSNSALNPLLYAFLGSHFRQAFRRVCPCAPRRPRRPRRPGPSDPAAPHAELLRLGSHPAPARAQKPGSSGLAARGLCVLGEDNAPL

SMILES | Potency [1] | Potency [2] | Potency [3] | Potency [4] | Potency [5] | Potency [6] | Potency [7] | Potency [8] | Potency [9] | Potency [10] | Potency [11] | Potency [12] | Potency [13] | Potency [14] | Potency [15] | Potency [16] | Potency [17] | Potency [18] | Potency [19] | Potency [20]
Oc1ccc2c(c1)-c1ccccc1C2 | inactive | inactive | inactive | inactive | inactive | inactive | inactive | inactive | inactive | inactive | inactive | inactive | inactive | inactive | inactive | – | – | – | – | –
COc1ccc(S(=O)(=O)N2C(=O)[C@@](c3ccccc3OC)(N3C[C@H](O)C[C@H]3C(=O)N(C)C)c3cc(Cl)ccc32)c(OC)c1 | inactive | inactive | inactive | inactive | inactive | inactive | inactive | inactive | – | inactive | inactive | – | inactive | – | – | inactive | inactive | inactive | – | –
Nc1nnc(-c2ccc([N+](=O)[O-])o2)o1 | inactive | 61.1 µM (active) | inactive | inactive | inactive | inactive | inactive | inactive | – | inactive | inactive | inactive | inactive | inactive | inactive | inactive | inactive | – | inactive | –
CCN=C1C=CC(=C(c2ccc(N(CC)CC)cc2)c2ccc(N(CC)CC)cc2)c2ccccc21 | 19.2 µM (active) | inactive | inactive | inactive | inactive | inactive | 22.8 µM (active) | 40.5 µM (active) | – | inactive | inactive | inactive | – | – | – | – | – | – | – | –
CCCCCCCCCCCCCCCCCCNC(=O)OC1CCN(C(=O)OC[C@H](COC(=O)N(Cc2cccc[n+]2CC)C(=O)c2ccccc2OC)OC)CC1 | 10.6 µM (active) | inactive | inactive | inactive | inactive | inactive | inactive | inactive | – | inactive | inactive | – | inactive | – | inactive | inactive | – | – | – | –
O=S(=O)(Oc1ccc(Cl)cc1)c1ccccc1 | inactive | inactive | inactive | inactive | inactive | inactive | inactive | inactive | inactive | inactive | inactive | 11.9 µM (active) | inactive | inactive | inactive | – | inactive | inactive | – | inactive
CCCCCCCCCCCCN1CCCCCC1=O | 61.1 µM (active) | inactive | inactive | inactive | inactive | inactive | inactive | inactive | inactive | inactive | inactive | – | inactive | inactive | inactive | – | inactive | inactive | inactive | inactive
CC[C@H]1O[C@]2(CC[C@@H]1C)C[C@@H]1C[C@@H](C/C=C(\C)C[C@@H](C)/C=C/C=C3\CO[C@@H]4[C@H](O)C(C)=C[C@@H](C(=O)O1)[C@]34O)O2 | 15.2 µM (active) | inactive | inactive | inactive | inactive | inactive | inactive | inactive | – | inactive | inactive | inactive | inactive | – | inactive | inactive | inactive | 48.1 µM (active) | – | –
Cc1oc(-c2ccccc2)nc1CCOc1cccc2c1ccn2CCC(=O)O | inactive | inactive | inactive | inactive | inactive | inactive | inactive | inactive | – | inactive | – | inactive | inactive | – | inactive | inactive | inactive | inactive | – | –
CCN(Cc1ccccc1)c1ccccc1 | inactive | inactive | inactive | inactive | inactive | inactive | inactive | inactive | inactive | inactive | inactive | inactive | inactive | inactive | inactive | – | inactive | – | – | inactive
c1ccc(Cc2ccccc2)cc1 | inactive | inactive | inactive | inactive | inactive | inactive | inactive | inactive | inactive | inactive | inactive | inactive | inactive | inactive | inactive | – | inactive | inactive | – | inactive
CCN(Cc1cccnc1)C(=O)c1cccc(Cl)c1[C@]1(C)C(=O)N(Cc2ccc(OC)cc2OC)c2ccc(Cl)cc21 | inactive | inactive | inactive | inactive | inactive | inactive | inactive | inactive | – | inactive | inactive | inactive | inactive | – | inactive | – | inactive | – | – | –
O=C(O)COc1ccc2ccccc2c1 | inactive | inactive | inactive | inactive | inactive | inactive | inactive | inactive | – | inactive | inactive | inactive | inactive | – | inactive | inactive | inactive | inactive | – | –
O=C(O)CN1C(=O)c2cccc3cccc(c23)C1=O | inactive | inactive | inactive | inactive | inactive | inactive | inactive | inactive | inactive | inactive | inactive | inactive | inactive | inactive | inactive | – | inactive | inactive | – | inactive
CC1=Nc2ccc3ccccc3c2C1(C)C | inactive | 68.6 µM (active) | 38.9 µM (active) | inactive | inactive | inactive | inactive | inactive | – | – | inactive | inactive | – | – | inactive | inactive | – | inactive | – | –
